Laboratory results published in PubChem BioAssay (NCI).
The panel holds about 83,000 compounds, 20% with a hit somewhere; the sample as a whole holds those more often.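 Results are percent growth after 48 hours of single-concentration exposure. 100 means growth as in untreated cells, lower positive values show inhibition; negative values down to -100 show cell death.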 Values without a mark were called inactive. The source made the active and inactive calls. How the source made its calls: active means growth percent below 10; inactive means the rest.

Assays:
Assay in all cases: NCI-60 one-dose screen, 48 h (100 = growth as untreated, 0 = no growth, -100 = all killed)
Conditions in all cases: 10 µM
RPMI-8226 leukemia = test system: RPMI-8226 leukemia
OVCAR-8 ovarian = test system: OVCAR-8 ovarian
OVCAR-5 ovarian = test system: OVCAR-5 ovarian
OVCAR-4 ovarian = test system: OVCAR-4 ovarian
IGROV1 ovarian = test system: IGROV1 ovarian
OVCAR-3 ovarian = test system: OVCAR-3 ovarian
NCI/ADR-RES ovarian = test system: NCI/ADR-RES ovarian
T-47D breast = test system: T-47D breast
BT-549 breast = test system: BT-549 breast
MDA-MB-435 melanoma = test system: MDA-MB-435 melanoma
SW-620 colon = test system: SW-620 colon
MCF7 breast = test system: MCF7 breast
HCC-2998 colon = test system: HCC-2998 colon
KM12 colon = test system: KM12 colon
HS 578T breast = test system: HS 578T breast
HCT-116 colon = test system: HCT-116 colon
SK-OV-3 ovarian = test system: SK-OV-3 ovarian

Row | Structure (SMILES) | growth (RPMI-8226 leukemia) | growth (OVCAR-8 ovarian) | growth (OVCAR-5 ovarian) | growth (OVCAR-4 ovarian) | growth (IGROV1 ovarian) | growth (OVCAR-3 ovarian) | growth (NCI/ADR-RES ovarian) | growth (T-47D breast) | growth (BT-549 breast) | growth (MDA-MB-435 melanoma) | growth (SW-620 colon) | growth (MCF7 breast) | growth (HCC-2998 colon) | growth (KM12 colon) | growth (HS 578T breast) | growth (HCT-116 colon) | growth (SK-OV-3 ovarian)
1 | COc1cc(Cl)cc(-c2nn(-c3cccc(NC(=O)Nc4ccc(Cl)c(C(F)(F)F)c4)c3)cc2-c2ccncc2)c1 | -29.1% (active) | 8.71% (active) | 19.2% | 16.6% | 30.2% | -22.6% (active) | 6.07% (active) | 8.1% (active) | 9.81% (active) | -16.8% (active) | 12.7% | 2.57% (active) | 18.1% | 9.1% (active) | – | – | –
2 | COc1ccc(-c2nn(-c3cccc(NC(=O)c4ccc5c(c4)OCCO5)c3)cc2-c2ccncc2)cc1Cl | -11.4% (active) | 29.6% | 42.7% | 49% | 41.5% | 4.99% (active) | 10.2% | 19.5% | 34.2% | -61.8% (active) | 18.3% | – | 46.5% | 9.37% (active) | 1.38% (active) | – | –
3 | COc1cc(-c2cc(/C=C/C(=O)c3ccc(N)cc3)[nH]n2)cc(OC)c1OC | -26.5% (active) | -53.4% (active) | -15% (active) | 26.8% | 18.1% | – | 64.7% | 5.11% (active) | -28.7% (active) | 6.15% (active) | -38.1% (active) | – | -75.4% (active) | -35.1% (active) | 19.2% | -81.5% (active) | –
4 | CN1CCC2(CC1)NC(=O)c1c(c3ccc(Cl)c(Cl)c3n1C)C2C#N (configuration not stated) | 80.4% | 80.8% | 67.7% | – | 73.4% | 76% | 82.4% | 81.3% | 84.9% | 49.2% | 83.9% | 28.5% | -1.84% (active) | 106% | 71.1% | 43% | 86.1%
5 | C[C@]12CC[C@@H]3c4ccc(O)cc4C[C@@H](O)[C@H]3[C@@H]1CC[C@@H]2O | 103% | 106% | 111% | 105% | 99.7% | 114% | 113% | 118% | 102% | 95.8% | 110% | – | 118% | 111% | 117% | 105% | –
6 | Cc1cccc(Cl)c1NC(=O)c1ccc2nc(NC(=O)NC3CCN(C)CC3)sc2c1 | 87.7% | 94.6% | 71.1% | 99.5% | 86% | 116% | 106% | 66% | 98.2% | 82.9% | 98.4% | 94% | 105% | 105% | 48.6% | 81.9% | –
7 | Nc1c(C(=O)Nc2ccccc2)sc2nc3c(cc12)C(O)CCC3 (configuration not stated) | 11.6% | 31% | 57.1% | 61.3% | 29.4% | -19.1% (active) | 11.6% | 53.9% | 66% | -27.2% (active) | 29.6% | 18.4% | 17.9% | 25.8% | 39.6% | 22% | –
8 | O=C(/C(=C/c1ccccc1)CN1CCCCC1)c1ccccc1 | -6.34% (active) | 11% | -66.5% (active) | 12% | -7.89% (active) | -92.7% (active) | 4.84% (active) | – | -56.6% (active) | 6.16% (active) | 0.239% (active) | -22% (active) | -91% (active) | -75.8% (active) | 47.5% | -87.4% (active) | –
9 | CCOC(=O)C(NC(=O)C(Cl)Cl)C(O)c1ccccc1 (configuration not stated) | – | 102% | 102% | 110% | 77.7% | 109% | 108% | 107% | 112% | 94.9% | 100% | 94.8% | 110% | 110% | 120% | 85.3% | 116%
10 | COc1ccc(-n2c(SCc3cc(OC)c(OC)c(OC)c3)nc3ccc(C)cc3c2=O)cc1 | – | 84.2% | 80.6% | 67.2% | 62% | 59.9% | 45.8% | 67.8% | 71.5% | -4.51% (active) | 49.3% | – | 75.7% | 35.4% | 77.7% | 35% | 73.8%
11 | Cc1cs/c(=N\NC(=O)c2cc(-c3cc4ccccc4o3)nn2-c2ccccc2)n1-c1ccccc1 | – | 90.8% | 107% | 82.1% | 2.32% (active) | 67% | 87.1% | 69.6% | – | 102% | 93.4% | 73.4% | – | 98.6% | 49.7% | 83% | 91.2%
12 | CN(C)c1ccc(-c2cc(-c3cccc(NS(C)(=O)=O)c3)nc(N)c2C#N)cc1 | – | 30% | 52% | 45.7% | 80.4% | -48.2% (active) | – | 80.4% | 30.8% | -25.9% (active) | 24.3% | 16.1% | -41.9% (active) | -14.3% (active) | 15.3% | 5.65% (active) | 15.1%
13 | O=c1c2ccccc2nc(SCCN2CCCCC2)n1CCc1ccccc1 | – | 95.9% | 88.7% | 86.7% | 78.7% | 94.1% | 87.6% | 65.5% | 86.3% | 95.9% | 89.9% | 63.3% | 97.9% | 94.2% | 93.9% | 74% | 92.6%
14 | Clc1nc(Cl)c2c(ncn2C/C=C\Cn2cnc3c(Cl)nc(Cl)nc32)n1 | – | -83% (active) | -76.7% (active) | -69% (active) | -83.7% (active) | -98.9% (active) | 11% | – | – | -44.9% (active) | -92.2% (active) | -1.6% (active) | – | -94.5% (active) | -53% (active) | -15.4% (active) | 34.5%
15 | CN(CCc1ccccn1)c1ccccc1 | – | 102% | 94% | 98.5% | 103% | 131% | 105% | 97.4% | 104% | 120% | 111% | 95.9% | 103% | 104% | 107% | 101% | 112%
16 | CN1CCCNc2c(c(=O)c2=O)NCCCN(C)CCCNc2c(c(=O)c2=O)NCCCN(C)CCCNc2c(c(=O)c2=O)NCCCN(C)CCCNc2c(c(=O)c2=O)NCCCN(C)CCCNc2c(c(=O)c2=O)NCCCN(C)CCCNc2c(c(=O)c2=O)NCCCN(C)CCCNc2c(c(=O)c2=O)NCCC1 | – | 18.9% | 99.6% | 66.5% | 47.6% | – | 64.9% | 14.7% | 67.1% | 21.1% | 41% | 74.1% | 70.6% | 34.9% | 85% | 59.2% | 29.4%
17 | COc1ccc(OC)c(/C=C/c2nc(SC)n(-c3ccc(Cl)cc3)n2)c1 | – | 78.5% | 112% | 70% | 61.8% | – | – | 42.8% | 80% | 8.73% (active) | 77.4% | 46.7% | 69.6% | 53.1% | 91.2% | 59.8% | 83.8%
18 | CC(C)=NNc1ncnc2c1ncn2C1OC(CO)C(O)C1O (configuration not stated) | – | 25.7% | 49.2% | 26.4% | 64.5% | 3.84% (active) | – | 19.2% | 43% | 18% | 9.33% (active) | 12.2% | -10.2% (active) | 2.36% (active) | -2.14% (active) | 1.45% (active) | 4.34% (active)
19 | Nc1ccc2c(c1)Cc1cc(N)c(Br)cc1-2 | – | 102% | 113% | – | 116% | – | 90.2% | 78.5% | 94.4% | 102% | 108% | 51.4% | 80.8% | 99.6% | 76.7% | 101% | –
20 | Nc1ncn([C@@H]2O[C@H](CO)[C@@H](O)[C@H]2O)c(=O)n1 | – | 22.4% | 56.8% | 34.1% | 18.5% | 22.7% | 29.1% | 26.6% | 16.3% | 16.6% | 35.6% | – | 11.7% | 16.6% | 23.7% | -31.5% (active) | 17.4%
